“And” between values parts separate entries of the source, which are not always exact repeats. Identical values can stand only once. The campaign covered roughly 340,000 compounds. About 2,100 (0.62%) were called active.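 Rule for the calls: active = first-screen hits whose inhibition reached a set limit at any dose in the follow-up dose series; inconclusive = inhibition above the set first-screen limit but never retested; inactive = the rest.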 These entries were drawn from the full list. Potency and affinity values are given separately.
Molecular target: Rac GTPase-activating protein 1 (Homo sapiens) (UniProt Q9H0H5)
Assay: MgcRacGAP GTPase-activating activity inhibitors, confirmation, biochemical, ADP Hunter fluorescence, primary and confirmatory (AID 624330);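 note: fluorescence reports GDP produced by GAP-driven GTP hydrolysis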
Settings: MgcRacGAP-stimulated Rac1 GTP hydrolysis, at 30 µM, stronger effect = higher value, GST-tagged Rac1 F28L mutant substrate

Chain of Rac GTPase-activating protein 1 (Homo sapiens) (Q9H0H5 whole entry, looked up): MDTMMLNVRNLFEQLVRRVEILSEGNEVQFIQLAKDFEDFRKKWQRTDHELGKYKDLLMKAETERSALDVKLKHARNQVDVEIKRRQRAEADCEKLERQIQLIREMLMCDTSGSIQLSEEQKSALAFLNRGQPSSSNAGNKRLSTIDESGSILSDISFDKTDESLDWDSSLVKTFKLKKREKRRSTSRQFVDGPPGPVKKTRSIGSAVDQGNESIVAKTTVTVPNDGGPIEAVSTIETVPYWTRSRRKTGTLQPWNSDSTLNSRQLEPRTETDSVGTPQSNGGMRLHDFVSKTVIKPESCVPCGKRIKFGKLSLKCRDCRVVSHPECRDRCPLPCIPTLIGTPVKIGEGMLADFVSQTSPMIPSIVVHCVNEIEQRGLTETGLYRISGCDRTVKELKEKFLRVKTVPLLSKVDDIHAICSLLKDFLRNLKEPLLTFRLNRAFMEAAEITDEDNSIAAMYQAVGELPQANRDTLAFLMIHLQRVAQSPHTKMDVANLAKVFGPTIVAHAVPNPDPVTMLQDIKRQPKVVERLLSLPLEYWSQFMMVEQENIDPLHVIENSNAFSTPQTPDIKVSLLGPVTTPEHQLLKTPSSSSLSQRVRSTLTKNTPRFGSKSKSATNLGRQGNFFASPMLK

inhibition, inactive:
Cc1cc(=O)[nH]c2c1c(-c1ccccc1)nn2C 4.24%
O=C1CN(C(=O)c2ccc(F)cc2)c2ccccc2N1 12.4%
CC(=O)Nc1cccc(NC(=O)c2csc(C)c2)c1 8.66%
O=C(O)c1ccc(N2CCCCC2)cc1O 10.7%
COC(=O)[C@@]1(C)[C@H]2C(=O)N(C)C(=O)[C@H]2[C@H]2CN(C)C(=NC3CCCCC3)N21 9.12%
N#Cc1cnn(-c2nc3sc4c(c3c(=O)[nH]2)CCCC4)c1N 11.7%
CN1C(=O)CCS(=O)(=O)C1c1ccc(Cl)c(Cl)c1 (configuration not stated) 8.53%
COc1ccc(NC(=O)CSc2nc3c(c(=O)n(C)c(=O)n3C)n2C)c(OC)c1 4.73%
CCOc1ccc(/C=N/NC(=O)CC(=O)Nc2ccc(Cl)c(Cl)c2)cc1 4.45%
O=C(CC(=O)Nc1cccc(Cl)c1)N/N=C\c1ccccc1 1.72%
CC(C)(C)OC(=O)N1CCC(C(=O)N[C@@H](Cc2ccccc2)C(=O)O)CC1 4.57%
CCC(CC)C(=O)c1c[nH]c(C(=O)O)c1 6.73%
Cc1[nH]c2ccccc2c1-c1csc(NC(=O)CSCC(=O)O)n1 19.6%
Cc1[nH]c2ccccc2c1-c1csc(NC(=O)CN2CCOCC2)n1 25.6%
CCOc1ccc(NC(=O)c2ccc(F)c(S(=O)(=O)N3CCCC3)c2)cc1 10.8%
O=C(c1sc2cc(F)ccc2c1Cl)N1CCN(c2ccccc2)CC1 -1.95%
COc1ccc(N2C(=O)C(F)(F)C2c2cccc(F)c2)cc1 (configuration not stated) 5.49%
O=c1[nH]n(-c2ccccc2Cl)c(=O)c2ccccc12 4.42%
COc1ccc(Oc2c(Cl)cnn(-c3ccc(F)cc3)c2=O)cc1 4.49%
CC(=O)Nc1ccc2c(=O)n(-c3ccccc3)sc2c1 23.5%
O=c1nc(-c2ccccc2Cl)c2cc(F)ccc2[nH]1 9.68%
N#Cc1ccc2c(=O)n(-c3ccccc3)sc2c1 22.6%
CC(=O)Nc1ccc(-n2c(=O)c3ccccc3c3ccccc3c2=O)cc1 8.38%
Cc1cccc(CSC2=NCCN2C(=O)c2ccc(S(=O)(=O)N(C)C)cc2)c1 4.49%
CCOC(=O)CNC(=O)Cn1cnc2c(nnn2-c2ccc(C)cc2)c1=O 1.26%
COCCOCC(O)CN1CCN(c2ccc(C)cc2)CC1 (configuration not stated) 24.5%
C[C@@H]1CN([C@@H](C)CO)C(=O)CCCn2nncc2CO[C@H]1CN(C)C(=O)OCc1ccccc1 7.03%
CN1CCN(S(=O)(=O)c2cccc(C(=O)N(C)CC(=O)Nc3ccc(F)c(F)c3F)c2)CC1 9.79%
Cc1ccc2nc(SCC(=O)NCc3ccc(F)cc3)nc(=O)n2c1 6.12%
Cc1ccc(C(=O)Nc2ccc(N3CCOCC3)cc2)cc1S(=O)(=O)N1CCCCC1 3.29%
O=c1c2cc(F)ccc2sn1-c1ccc(F)cc1 30.6%
O=c1c2cc(C(F)(F)F)ccc2sn1-c1ccccc1 24.6%
OCCOCCN1CCN(C(=S)Nc2ccccc2)CC1 6.01%
OCCOCCN1CCN(C2=Nc3ccccc3Sc3ccccc32)CC1 -0.15% and -4.72%
COC(=O)C1CCN(Cc2cn(Cc3ccccc3)nc2-c2cc3ccccc3o2)CC1 13.5%
COCCNC(=O)C(OC(=O)c1nsc(Cl)c1Cl)C(C)C (configuration not stated) 10.9%
CCCN(CC(=O)Nc1cc(Cl)ccc1Cl)C(=O)c1ccc(N2CCCC2=O)cc1 3.44%
COc1cc(/C=N/NC(=O)c2cc(-c3cccc(Br)c3)nc3ccccc23)cc(OC)c1O 13.9%
O=C1NC(=O)C(=Cc2ccc(Cl)cc2Cl)S1 7.66%
Cc1cc(/C=C2\SC(=S)NC2=O)c(C)n1C 26.3%
Cc1nn(C)cc1/C=C1\SC(=S)NC1=O -1.15%
O=C1NC(=S)SC1=Cc1cc(Br)ccc1O 16.8%
O=C1NC(=S)SC1=Cc1ccc(F)cc1 15.8%
O=C1NC(=S)SC1=Cc1ccc(Cl)cc1 8.39%
Cc1cccc(NC(=O)CN2C(=O)NC(C)(c3ccc4c(c3)OCO4)C2=O)c1 (configuration not stated) 3.23%
O=C(CSc1ncn[nH]1)N1CCN(c2nnc(-c3ccccc3)c3ccccc23)CC1 11.7%
Cc1cc(C)nc(N/N=C/C2=C(N3CCOCC3)C(=C/c3ccccc3)/CC2)n1 9.21%
COc1ccc(N=C2C(=O)N3c4c(cccc42)C(C)=CC3(C)C)cc1 13.7%
C=CCN(Cc1nc(-c2ccc(OC)cc2)no1)C(=O)c1ccc2c(c1)OCO2 2.96%
Cn1cccc1/C=N/N1CCN(Cc2cccc3ccccc23)CC1 25.4%
Clc1ccc(/C=N/N2CCN(Cc3ccccc3Cl)CC2)cc1 12%
Cn1cccc1/C=N/N1CCN(Cc2ccccc2)CC1 23%
CCN(CC)c1ccc(/C=N/N2CCN(Cc3ccccc3Cl)CC2)cc1 -3.36%
Cc1ccc(NC(=S)NCc2ccc3c(c2)cc(C)n3C)c(C)c1 9.16%
O=C(COC(=O)c1ccc(O)cc1)Nc1cccc(S(=O)(=O)N2CCCCC2)c1 5.81%
C=C(C)c1ccc(C(C)(C)NC(=O)N(Cc2ccccc2)Cc2ccco2)cc1 0.01%
C/C(=C/c1oc2ccc(O)cc2c1[N+](=O)[O-])N(C)C 14.9%
CC(=O)Oc1ccc2oc(/C=C/N(C)C)c([N+](=O)[O-])c2c1 16.9%
CCN(CC)S(=O)(=O)c1ccc(NC2=NS(=O)(=O)c3ccccc32)cc1 1.99%
O=S1(=O)N=C(Nc2ccc(N3CCOCC3)cc2)c2ccccc21 2.07%
CC(=O)Nc1ccc(NC2=CC(=O)CC(C)(C)C2)cc1 7.91%
CC1(C)CC(=O)C=C(Nc2ccc(F)cc2)C1 -10%
